For 54 compounds, potentiation results are on record in PubChem BioAssay AID540277 (National Center for Advancing Translational Sciences (NCATS), 2011).

The structures appear in SMILES notation. In all, about 320,000 compounds went through this assay and about 55 (0.02%) were called active. Not shown: some 3% with an inconclusive outcome. What follows is part of a selection rich in actives, with near analogues and random picks from the rest. Values without a mark were called inactive. Cut-off read from the data, not from the text of the source: active = potentiation above about 80%; inconclusive = between about 30% and that limit; inactive = weaker than that.

Transient receptor potential cation channel subfamily V member 1 (Homo sapiens), sequence (Q8NER1 whole entry, looked up): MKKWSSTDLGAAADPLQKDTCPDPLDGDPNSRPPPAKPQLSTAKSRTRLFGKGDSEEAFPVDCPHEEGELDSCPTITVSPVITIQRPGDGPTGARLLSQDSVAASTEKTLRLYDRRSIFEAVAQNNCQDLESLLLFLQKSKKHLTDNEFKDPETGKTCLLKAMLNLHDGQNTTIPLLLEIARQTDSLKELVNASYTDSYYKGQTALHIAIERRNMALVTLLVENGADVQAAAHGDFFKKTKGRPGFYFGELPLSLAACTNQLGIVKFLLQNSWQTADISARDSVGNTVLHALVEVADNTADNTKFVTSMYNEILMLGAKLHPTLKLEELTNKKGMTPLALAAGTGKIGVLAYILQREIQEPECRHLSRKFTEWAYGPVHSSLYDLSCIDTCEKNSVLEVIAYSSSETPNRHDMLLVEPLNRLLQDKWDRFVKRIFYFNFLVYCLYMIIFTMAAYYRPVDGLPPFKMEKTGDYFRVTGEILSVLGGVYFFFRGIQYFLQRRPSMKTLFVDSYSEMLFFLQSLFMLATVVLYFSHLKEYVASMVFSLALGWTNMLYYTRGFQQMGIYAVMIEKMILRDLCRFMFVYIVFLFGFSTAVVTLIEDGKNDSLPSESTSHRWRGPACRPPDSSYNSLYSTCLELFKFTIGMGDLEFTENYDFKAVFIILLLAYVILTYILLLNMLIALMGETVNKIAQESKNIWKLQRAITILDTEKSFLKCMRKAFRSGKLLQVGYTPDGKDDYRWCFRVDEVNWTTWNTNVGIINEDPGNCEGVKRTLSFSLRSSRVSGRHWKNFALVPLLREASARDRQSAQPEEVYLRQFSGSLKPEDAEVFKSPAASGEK

The experiment concerns the target Transient receptor potential cation channel subfamily V member 1 (Homo sapiens) (UniProt Q8NER1). Put plainly: HTS Assay for Compounds that Act as Potentiators of the Vanilloid Receptor 1. Note: 0% is about no effect. The settings on record: TRPV1-expressing cells, Fluo-8 calcium influx, capsaicin EC20 potentiation; at 8.33 µM; active compounds read high. An excerpt: The transient receptor potential ion channel, family V, number 1, (TRPV1) is one of the most important molecular transducers of painful stimuli and a potential target for analgesic drug development. Although recent clinical trials with orthosteric antagonists have not produced a successful drug because of a hyperthermia side effect and their tendency to block thermal noxious pain, this ion channel is undeniably well placed in the pain pathway, and the idea of blocking pain signals before they enter the CNS is an excellent concept and of proven efficacy when TRPV1 agonists are used. We propose a new approach involving allosteric modulation to impose an activity-dependent constraint within the context of inflammation and tissue damage that would alter the responsiveness of the channel in a way that an orthosteric vanilloid antagonist cannot achieve. We believe that the allosteric modulator approach has not been explored for this target. The main goal of this proposal is to identify additional, new, potent allosteric modulators of TRPV1 that can be used to investigate TRPV1 function. Our recent report provides evidence of proof of concept, but the compounds are just at the edge of utility in terms of potency. […] The question of whether they can be used as analgesic agents is complex, but if suitable compounds are identified then testing for analgesic properties will be conducted. NIH Chemical Genomics Center [NCGC] NIH Molecular Libraries Probe Centers Network [MLPCN] MLPCN Grant: MH089480-1A1 Assay Submitter (PI): Michael Iadarola, National Institute of Dental and Cranofacial Research
Upon TRPV1 activation in TRPV1 cells, the channel opens and extracellular cations flow through the channel into the cytosol. A calcium binding dye (Fluo-8) becomes fluorescent when bound to calcium. This dye is pre-loaded into cells and is used as a marker for calcium influx. The amount of accumulated calcium is precisely quantified using the FDSS kinetic reader and the calcium dye. For the HTS assay, freshly prepared cells are plated at a density of 2000/well in 3 ul medium in 1536-well plates and cultured overnight at 35.5C. Cells will be loaded with 1 ul of the homogeneous calcium dye (ABD Bioquest) at room temperature for 40 to 90 minutes. Plates will be loaded into the FDSS kinetic reader and a 1 sec / cycle for 10 second baseline signal will be measured. Compound library will then be added with a pintool at 23 nl and measured kinetically for 3 minutes. This portion of the read is considered the agonist portion of the screen. Following the 3 minutes of incubation, an on board pipettor will deliver 1 ul of capsaicin for a final concentration equal to the EC20. Signal will be measured kinetically for an additional 2 minutes. This portion of the read is considered the allosteric enhancer portion of the screen. The FDSS reader has a standard filter set capable of measuring calcium bound Fluo-8 (ex=480 and em=520 nm).
For `O=C(NCCC1=CCCCC1)c1ccc(-n2cncn2)cc1`, the potentiation is -28.9%. `Nc1cc(N)nc(SCC(=O)Nc2cccc(S(=O)(=O)N3CCCCC3)c2)n1`: the potentiation is 0.644%. As to `CCCCN1C(=O)C(=O)N(CC(=O)Nc2cccc(C(C)=O)c2)C1=O`, the potentiation is 6.11%.

Regarding `CCN(c1ccccc1)S(=O)(=O)c1ccc(OCC(=O)N2CCCC2)cc1`, the potentiation is -12.3%.

On to `COc1ccc(S(=O)(=O)Nc2cccc3cccnc23)c(N)c1`, for which the potentiation was 13.6%. With `O=S(=O)(c1cccs1)N1CCN(CCOc2ccccc2)CC1`, the potentiation is -11.9%.

Regarding `O=C(COC(=O)c1cccc(Cl)c1)NC1CCCCCCC1`, the potentiation is -13.9%. Take `COc1ccccc1CNC(=O)COC(=O)c1sc(C)nc1C`: the potentiation was 1.52%. As for `CC(C)c1ccc(S(=O)(=O)N2CCN(C(C)C(=O)NC3CCCC3)CC2)cc1` (centres undefined), the potentiation is -15.2%. On to `CCN(CC)S(=O)(=O)c1ccc(OC)c(NC(=O)CCc2c(C)noc2C)c1`, for which the potentiation is -15%. The same measure for `COC(=O)c1ccc(-c2c(-c3ccccc3)ncc3cc(OC)c(OC)cc23)cc1`: -0.0919%; for `O=C(NCCc1ccc(F)cc1)c1ccc2nccnc2c1`: -3.52%. The figure for `CCOCc1c(C(=O)N2CCN(Cc3ccc(Br)s3)CC2)oc2ccccc12` is -19.8%; for `O=C(OCC(=O)N1CCc2ccccc21)c1ccc([N+](=O)[O-])cc1` it is -20.6%. Take `Cc1cccc(Nc2nnc(SCC(=O)c3c(N)n(C4CC4)c(=O)[nH]c3=O)s2)c1C`: the potentiation is 22.3%.

Consider `Cc1ccc(OCCC(=O)Nc2ccc(S(=O)(=O)Nc3nccs3)cc2)cc1`, for which the potentiation was 17.5%. For the compound `O=C(CSc1nc2[nH]c(=O)[nH]c(=O)c2s1)Nc1cccc(F)c1`, the potentiation is 19.7%. The figure for `O=S(=O)(NCc1ccccc1Br)c1ccccc1Br` is 5.51%; for `CCc1sc(C(=O)N2CCN(CC(=O)Nc3cccc(F)c3)CC2)cc1C` it is -11.7%; for `O=C(COC(=O)CNC(=O)C1CCCCC1)NCc1ccccc1` it is -6.14%.

Turning to `CC(=O)c1sc(NC(=O)CCN2C(=O)C3CC=CCC3C2=O)nc1-c1ccccc1` (centres undefined), the potentiation was -6.85%. As to `COc1cc(OC)c(C(=S)N2CCCC2)cc1OC`, the potentiation is -20.3%. Take `O=C(NCc1ccccc1CN1CCCC1)c1cccc(S(=O)(=O)Nc2ccc(F)cc2)c1`: the potentiation was -2.77%.

On to `Cc1ccc(-c2ccc(/C=C(\C#N)C(N)=S)o2)c([N+](=O)[O-])c1`, for which the potentiation was -9.36%. For the compound `Cc1ccc(C(=O)CN2C(=O)NC3(CCOc4ccccc43)C2=O)s1` (centres undefined), the potentiation was -10.3%. For the compound `CCNC(=O)N1CCN(S(=O)(=O)c2ccc3c(c2)OCCCO3)CC1`, the potentiation is 4.26%.

On to `CCOC(=O)C1=C(COC(=O)[C@H](C)NS(=O)(=O)c2ccccc2F)NC(=O)NC1C` (some centres undefined), for which the potentiation was -3.56%.

For the compound `Cc1csc2nc(COC(=O)c3cccc(N(C)C)c3)cc(=O)n12`, the potentiation is 15%. For `COc1ccc(CN2CCc3nc(Nc4ccccc4)ncc3C2)c(OC)c1OC`, the potentiation was 1.32%. As to `Cc1c(C(=O)NNC(=O)c2ccncc2)oc2ccccc12`, the potentiation was -17.2%. `COC(=O)C(C)NC(=O)COc1ccc2ccccc2c1` (centres undefined): the potentiation is 3.51%.

As for `O=C(Nc1ccccn1)C1CCN(S(=O)(=O)c2ccccc2)CC1`, the potentiation is -3.8%. Take `CCCc1ccc(C(=O)COC(=O)CN2C(=O)NC3(CCCCC3C)C2=O)cc1` (centres undefined): the potentiation is -5.74%. The same measure for `COc1ccccc1NC(=O)COC(=O)COc1ccccc1F`: 3.99%; for `CN(C)CCN=c1cc(-c2ccccc2)oc2ccc(Cl)cc12`: -6.88%.

Turning to `O=C(COC(=O)Cc1ccccc1F)NCCc1ccccc1`, the potentiation was -16%. On to `CN(C)S(=O)(=O)c1ccc(C(=O)NCC2(N3CCOCC3)CCCCC2)cc1`, for which the potentiation is -44.6%. Take `O=S(=O)(Nc1ccc2nc(N3CCOCC3)sc2c1)c1ccccc1`: the potentiation was 15.8%. On to `COc1cccc(-n2c(SCC(=O)NC3CCS(=O)(=O)C3)nc3ccccc3c2=O)c1` (centres undefined), for which the potentiation was 7.53%. As for `O=C(COC(=O)c1c(Cl)cccc1Cl)Nc1cccc(S(=O)(=O)NC2=NCCCCC2)c1`, the potentiation was 4.82%.

`COc1ccc(C(=O)N2CCN(c3ccc(C(C)=O)cc3F)CC2)cc1S(=O)(=O)NC1CC1`: the potentiation was -8.79%.

As to `COc1ccccc1C(=O)Nc1ccc(C)c(S(=O)(=O)N2CCCCC2)c1`, the potentiation was -33.7%.

Take `CN(CCOc1ccccc1)C(=O)c1cc(-c2ccco2)nc2ccccc12`: the potentiation is 1.05%.

On to `COCC(C)NC(=O)COc1nncc2ccccc12` (centres undefined), for which the potentiation was 80.9% (active). The same measure for `CN(C(=O)CSc1nnc(-c2ccc(C(C)(C)C)cc2)n1C)C1CCS(=O)(=O)C1` (centres undefined): -2.39%; for `COc1ccc(C(C)(C)C)cc1NC(=O)CCN1C(=O)C2CCCCC2C1=O` (centres undefined): -20%; for `CCCCn1nc(C(=O)Nc2cccc(C(=O)NC3CC3)c2)c2ccccc2c1=O`: -5.5%. The same measure for `CCOc1cccc2cc(C(=O)OCC(=O)Nc3c(C)cccc3CC)c(=O)oc12`: -5.16%; for `O=C(COC(=O)c1ccccc1)c1ccc2c(c1)OCCO2`: 3.76%; for `COc1ccc(CCNC(=O)COc2ccc3c(c2)OCO3)cc1`: 18.8%. Take `O=C(COC(=O)CNC(=O)C1CCCCC1)Nc1cccc(F)c1`: the potentiation is -7.91%. As to `Cn1c(N)c(C(=O)COC(=O)/C=C/c2cccc(C(F)(F)F)c2)c(=O)n(C)c1=O`, the potentiation was -32.4%. The same measure for `CC(C)C(C)NC(=O)COc1ncnc2ccccc12` (centres undefined): 5.13%; for `O=c1ccc(S(=O)(=O)N2CCCC2)cn1Cc1nc(-c2ccccc2)no1`: -29.3%.
